Holding throughout (test): DAPPL (digital affinity profiling via proximity ligation, sequencing); 10 mM Tris-HCl pH 7.5, 50 mM NaCl, 1 mM DTT, 4% glycerol, room temperature, 30 min; GST-TFs on glutathione beads, 16-mer random dsDNA library, 0.1% formaldehyde crosslink after washing; high values mean tight binding
One assay deals with T1, FEV (Homo sapiens, UniProt Q99581 1-238).
T1 sequence: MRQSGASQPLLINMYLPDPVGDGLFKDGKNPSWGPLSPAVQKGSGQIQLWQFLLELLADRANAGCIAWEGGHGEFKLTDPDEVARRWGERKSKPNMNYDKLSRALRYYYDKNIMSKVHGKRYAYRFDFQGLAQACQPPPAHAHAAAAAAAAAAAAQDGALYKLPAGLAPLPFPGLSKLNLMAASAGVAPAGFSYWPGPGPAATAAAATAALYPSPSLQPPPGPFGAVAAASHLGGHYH
Particulars: protein: recombinant; tags: N-terminal GST; dsDNA, one strand shown. In outline:
(§1)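 Human transcription factors carrying a GST fusion were produced in yeast, bound to glutathione beads, tagged with DNA barcodes and pooled together with a tag-only sample. Each pool was held with 200 nmole of a random double-stranded 16-mer DNA library in Tris/NaCl/DTT/glycerol buffer for 30 min at room temperature, then washed, crosslinked in 0.1% formaldehyde, proximity-ligated with BsaI/T4 ligase (1 h, 37 °C), PCR-amplified and sequenced on an Illumina NextSeq500. Binding signal is the read frequency of each hexamer for a given factor divided by its frequency in the tag-only sample.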

For a further assay, the target named is ETV5 (Homo sapiens, UniProt P41161 1-510). Particulars: protein: recombinant; tags: N-terminal GST; dsDNA, one strand shown. In outline: as §1
Chain of ETV5 (P41161 whole entry): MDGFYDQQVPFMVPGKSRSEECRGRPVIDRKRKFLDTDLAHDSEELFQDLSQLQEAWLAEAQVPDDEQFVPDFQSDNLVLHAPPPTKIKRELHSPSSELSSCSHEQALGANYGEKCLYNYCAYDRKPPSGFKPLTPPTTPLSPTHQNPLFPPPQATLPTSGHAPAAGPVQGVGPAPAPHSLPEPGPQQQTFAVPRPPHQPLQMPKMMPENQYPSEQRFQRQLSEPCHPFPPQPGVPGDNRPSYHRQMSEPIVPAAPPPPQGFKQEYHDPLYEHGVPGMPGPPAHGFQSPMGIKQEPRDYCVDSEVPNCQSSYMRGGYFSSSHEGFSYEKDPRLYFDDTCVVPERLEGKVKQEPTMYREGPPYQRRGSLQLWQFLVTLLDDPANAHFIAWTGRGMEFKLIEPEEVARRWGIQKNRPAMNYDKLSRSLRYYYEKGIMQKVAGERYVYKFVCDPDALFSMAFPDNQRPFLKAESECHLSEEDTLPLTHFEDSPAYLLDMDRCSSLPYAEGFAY
For a further assay, the target named is HSF1 (Homo sapiens, UniProt Q00613 1-529). Particulars: protein: recombinant; tags: N-terminal GST; chain copies: 3; dsDNA, one strand shown. The essentials: as §1
Chain of HSF1 (Q00613 whole entry): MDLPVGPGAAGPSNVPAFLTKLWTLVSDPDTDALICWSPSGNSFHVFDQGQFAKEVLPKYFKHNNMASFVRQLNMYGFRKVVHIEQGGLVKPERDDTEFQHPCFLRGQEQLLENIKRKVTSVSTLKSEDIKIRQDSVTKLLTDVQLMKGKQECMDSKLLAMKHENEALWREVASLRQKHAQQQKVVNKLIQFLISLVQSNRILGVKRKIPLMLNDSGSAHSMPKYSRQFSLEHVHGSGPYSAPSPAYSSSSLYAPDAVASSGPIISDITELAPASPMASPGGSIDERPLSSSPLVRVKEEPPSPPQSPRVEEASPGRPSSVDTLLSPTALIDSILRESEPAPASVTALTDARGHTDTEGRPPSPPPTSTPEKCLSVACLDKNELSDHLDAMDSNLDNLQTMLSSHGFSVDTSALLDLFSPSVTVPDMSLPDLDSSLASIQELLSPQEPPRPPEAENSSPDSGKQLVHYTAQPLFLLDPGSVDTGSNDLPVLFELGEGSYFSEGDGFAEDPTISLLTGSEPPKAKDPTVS
A further assay deals with T2, SPIC (Homo sapiens, UniProt Q8N5J4 1-248).
T2 sequence: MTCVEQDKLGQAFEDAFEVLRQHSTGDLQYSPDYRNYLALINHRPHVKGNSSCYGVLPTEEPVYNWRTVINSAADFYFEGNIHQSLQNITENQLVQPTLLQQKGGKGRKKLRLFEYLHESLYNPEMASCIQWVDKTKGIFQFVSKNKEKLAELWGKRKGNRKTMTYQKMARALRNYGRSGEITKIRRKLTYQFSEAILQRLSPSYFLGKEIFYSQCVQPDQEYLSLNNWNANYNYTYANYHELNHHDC
Particulars: protein: recombinant; tags: N-terminal GST; dsDNA, one strand shown. The essentials: as §1

In the next assay the target is ELF4 (Homo sapiens, UniProt Q99607 1-663). Particulars: protein: recombinant; tags: N-terminal GST; dsDNA, one strand shown. The essentials:
as §1

In the next assay the target is T3, ELK4 (Homo sapiens, UniProt P28324-2 1-405).
T3 sequence: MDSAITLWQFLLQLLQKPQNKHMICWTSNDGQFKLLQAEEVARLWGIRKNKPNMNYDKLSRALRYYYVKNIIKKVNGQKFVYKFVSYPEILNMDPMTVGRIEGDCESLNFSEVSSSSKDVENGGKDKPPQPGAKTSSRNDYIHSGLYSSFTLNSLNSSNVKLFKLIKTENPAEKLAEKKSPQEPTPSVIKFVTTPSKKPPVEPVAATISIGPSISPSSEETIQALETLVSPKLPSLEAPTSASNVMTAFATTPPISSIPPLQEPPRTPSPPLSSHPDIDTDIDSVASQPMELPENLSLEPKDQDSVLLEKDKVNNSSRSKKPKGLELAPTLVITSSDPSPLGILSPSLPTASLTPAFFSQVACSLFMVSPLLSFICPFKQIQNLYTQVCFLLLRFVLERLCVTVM
Particulars: protein: recombinant; tags: N-terminal GST; dsDNA, one strand shown. The essentials:
as §1

A further assay has as its target T4, ETV2 (Homo sapiens, UniProt O00321 1-342).
T4 sequence: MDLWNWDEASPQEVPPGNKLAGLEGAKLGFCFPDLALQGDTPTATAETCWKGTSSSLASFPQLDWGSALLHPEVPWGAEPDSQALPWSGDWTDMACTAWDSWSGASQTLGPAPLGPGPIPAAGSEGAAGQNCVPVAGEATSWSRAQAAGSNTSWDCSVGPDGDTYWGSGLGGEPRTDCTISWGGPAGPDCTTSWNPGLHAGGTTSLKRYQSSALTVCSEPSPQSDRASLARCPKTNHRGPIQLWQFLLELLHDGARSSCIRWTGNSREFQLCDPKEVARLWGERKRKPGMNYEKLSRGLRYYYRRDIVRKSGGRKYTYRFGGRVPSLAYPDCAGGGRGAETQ
Particulars: protein: recombinant; tags: N-terminal GST; dsDNA, one strand shown. The essentials: as §1

In another assay the target is T5, ELF3 (Homo sapiens, UniProt P78545 1-371).
T5 sequence: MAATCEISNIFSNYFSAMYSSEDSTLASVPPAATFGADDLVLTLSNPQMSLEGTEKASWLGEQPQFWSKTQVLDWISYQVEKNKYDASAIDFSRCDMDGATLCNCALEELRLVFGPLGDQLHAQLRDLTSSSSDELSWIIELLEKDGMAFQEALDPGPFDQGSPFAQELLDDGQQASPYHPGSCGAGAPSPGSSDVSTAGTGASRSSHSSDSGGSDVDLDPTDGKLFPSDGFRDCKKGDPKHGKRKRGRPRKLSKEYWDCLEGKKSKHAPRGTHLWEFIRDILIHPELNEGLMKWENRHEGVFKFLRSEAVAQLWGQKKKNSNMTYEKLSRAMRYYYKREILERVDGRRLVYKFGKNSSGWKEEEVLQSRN
Particulars: protein: recombinant; tags: N-terminal GST; dsDNA, one strand shown. In outline:
as §1

In another assay the target is CRX (Homo sapiens, UniProt O43186 1-299). Particulars: protein: recombinant; tags: N-terminal GST; dsDNA, one strand shown. The essentials:
as §1

Another assay addresses ETV1 (Homo sapiens, UniProt P50549 1-477). Particulars: protein: recombinant; tags: N-terminal GST; dsDNA, one strand shown. In outline:
as §1

A further assay concerns the target T6, ERF (Homo sapiens, UniProt P50548 1-548).
T6 sequence: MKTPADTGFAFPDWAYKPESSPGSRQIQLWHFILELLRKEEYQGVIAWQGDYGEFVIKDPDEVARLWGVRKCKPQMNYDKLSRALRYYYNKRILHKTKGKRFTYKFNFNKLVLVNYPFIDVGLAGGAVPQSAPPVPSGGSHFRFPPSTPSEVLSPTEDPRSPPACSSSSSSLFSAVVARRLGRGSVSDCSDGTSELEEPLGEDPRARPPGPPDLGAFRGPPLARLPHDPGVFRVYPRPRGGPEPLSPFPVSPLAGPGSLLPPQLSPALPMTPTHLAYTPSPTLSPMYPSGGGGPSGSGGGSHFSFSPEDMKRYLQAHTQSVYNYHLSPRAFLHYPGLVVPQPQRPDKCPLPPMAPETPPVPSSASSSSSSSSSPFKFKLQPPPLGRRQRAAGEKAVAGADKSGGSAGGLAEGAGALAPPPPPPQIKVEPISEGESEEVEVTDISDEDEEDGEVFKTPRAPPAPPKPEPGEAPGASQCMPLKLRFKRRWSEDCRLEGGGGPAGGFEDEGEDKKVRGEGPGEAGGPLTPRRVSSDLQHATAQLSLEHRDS
Particulars: protein: recombinant; tags: N-terminal GST; dsDNA, one strand shown. In outline:
as §1

The target in another assay is T7, ETV3L (Homo sapiens, UniProt Q6ZN32 1-361).
T7 sequence: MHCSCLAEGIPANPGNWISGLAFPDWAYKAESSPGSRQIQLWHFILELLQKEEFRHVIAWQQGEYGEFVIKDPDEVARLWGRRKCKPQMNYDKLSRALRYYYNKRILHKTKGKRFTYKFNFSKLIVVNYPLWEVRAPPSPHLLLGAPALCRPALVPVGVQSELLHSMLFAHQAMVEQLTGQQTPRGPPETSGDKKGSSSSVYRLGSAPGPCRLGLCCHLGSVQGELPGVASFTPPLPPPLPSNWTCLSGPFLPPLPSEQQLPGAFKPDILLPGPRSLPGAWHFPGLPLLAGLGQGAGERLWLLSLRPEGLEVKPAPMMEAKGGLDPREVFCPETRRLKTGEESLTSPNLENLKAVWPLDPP
Particulars: protein: recombinant; tags: N-terminal GST; dsDNA, one strand shown. The essentials:
as §1

Another assay addresses T8, ETS2 (Homo sapiens, UniProt P15036 1-469).
T8 sequence: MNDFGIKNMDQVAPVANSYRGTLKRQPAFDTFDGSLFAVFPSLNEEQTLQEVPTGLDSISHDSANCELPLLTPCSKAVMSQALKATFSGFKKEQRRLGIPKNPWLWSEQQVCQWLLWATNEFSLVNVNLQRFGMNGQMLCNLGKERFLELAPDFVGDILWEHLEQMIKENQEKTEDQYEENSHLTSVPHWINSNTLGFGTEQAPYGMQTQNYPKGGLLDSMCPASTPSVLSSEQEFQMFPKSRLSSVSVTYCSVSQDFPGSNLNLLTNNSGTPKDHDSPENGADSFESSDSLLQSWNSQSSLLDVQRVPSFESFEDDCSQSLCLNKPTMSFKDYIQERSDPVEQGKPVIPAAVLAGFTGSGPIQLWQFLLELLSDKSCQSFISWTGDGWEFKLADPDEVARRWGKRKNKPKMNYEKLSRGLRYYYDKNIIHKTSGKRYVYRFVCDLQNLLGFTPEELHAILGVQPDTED
Particulars: protein: recombinant; tags: N-terminal GST; dsDNA, one strand shown. The essentials:
as §1

The next assay concerns the target T9, SPDEF (Homo sapiens, UniProt O95238 1-335).
T9 sequence: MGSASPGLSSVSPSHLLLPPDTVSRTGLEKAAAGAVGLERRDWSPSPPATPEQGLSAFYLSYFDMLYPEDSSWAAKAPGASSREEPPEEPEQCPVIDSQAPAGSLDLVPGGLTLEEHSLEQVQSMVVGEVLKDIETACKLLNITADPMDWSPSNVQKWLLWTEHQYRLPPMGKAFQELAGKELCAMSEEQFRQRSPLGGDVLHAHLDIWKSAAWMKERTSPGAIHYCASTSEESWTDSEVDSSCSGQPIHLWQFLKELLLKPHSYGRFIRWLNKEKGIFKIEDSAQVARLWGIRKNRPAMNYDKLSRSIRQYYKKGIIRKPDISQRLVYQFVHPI
Particulars: protein: recombinant; tags: N-terminal GST; dsDNA, one strand shown. In outline:
as §1

In a further assay the target is T10, ETV7 (Homo sapiens, UniProt Q9Y603 1-341).
T10 sequence: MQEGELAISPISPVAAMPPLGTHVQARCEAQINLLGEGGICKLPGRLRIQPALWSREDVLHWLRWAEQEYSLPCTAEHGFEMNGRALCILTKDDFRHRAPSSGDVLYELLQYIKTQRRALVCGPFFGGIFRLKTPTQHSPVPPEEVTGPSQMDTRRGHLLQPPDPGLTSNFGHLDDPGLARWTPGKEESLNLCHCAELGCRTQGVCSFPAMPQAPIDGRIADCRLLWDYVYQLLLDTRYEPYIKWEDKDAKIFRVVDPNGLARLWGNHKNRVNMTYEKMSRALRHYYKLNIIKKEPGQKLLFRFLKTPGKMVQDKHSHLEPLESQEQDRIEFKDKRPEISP
Particulars: protein: recombinant; tags: N-terminal GST; dsDNA, one strand shown. The essentials: as §1

For a further assay, the target named is T11, ELF5 (Homo sapiens, UniProt Q9UKW6-2 1-255).
T11 sequence: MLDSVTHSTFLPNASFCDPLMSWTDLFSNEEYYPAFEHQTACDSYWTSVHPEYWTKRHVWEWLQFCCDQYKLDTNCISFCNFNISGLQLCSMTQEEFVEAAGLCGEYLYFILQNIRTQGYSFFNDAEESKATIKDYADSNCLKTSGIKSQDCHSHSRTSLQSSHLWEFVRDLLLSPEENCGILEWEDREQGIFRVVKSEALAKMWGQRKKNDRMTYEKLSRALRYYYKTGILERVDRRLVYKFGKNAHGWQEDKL
Particulars: protein: recombinant; tags: N-terminal GST; dsDNA, one strand shown. The essentials: as §1

The target of another assay is T12, ETV3 (Homo sapiens, UniProt P41162-2 1-143).
T12 sequence: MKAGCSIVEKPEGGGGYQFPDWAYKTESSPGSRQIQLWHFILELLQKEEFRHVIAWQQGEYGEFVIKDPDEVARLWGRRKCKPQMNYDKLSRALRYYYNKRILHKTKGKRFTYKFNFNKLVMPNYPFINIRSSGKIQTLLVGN
Particulars: protein: recombinant; tags: N-terminal GST; dsDNA, one strand shown. The essentials:
as §1

In the next assay the target is ETV6 (Homo sapiens, UniProt P41212 1-452). Particulars: protein: recombinant; tags: N-terminal GST; dsDNA, one strand shown. In outline: as §1
Chain of ETV6 (P41212 whole entry): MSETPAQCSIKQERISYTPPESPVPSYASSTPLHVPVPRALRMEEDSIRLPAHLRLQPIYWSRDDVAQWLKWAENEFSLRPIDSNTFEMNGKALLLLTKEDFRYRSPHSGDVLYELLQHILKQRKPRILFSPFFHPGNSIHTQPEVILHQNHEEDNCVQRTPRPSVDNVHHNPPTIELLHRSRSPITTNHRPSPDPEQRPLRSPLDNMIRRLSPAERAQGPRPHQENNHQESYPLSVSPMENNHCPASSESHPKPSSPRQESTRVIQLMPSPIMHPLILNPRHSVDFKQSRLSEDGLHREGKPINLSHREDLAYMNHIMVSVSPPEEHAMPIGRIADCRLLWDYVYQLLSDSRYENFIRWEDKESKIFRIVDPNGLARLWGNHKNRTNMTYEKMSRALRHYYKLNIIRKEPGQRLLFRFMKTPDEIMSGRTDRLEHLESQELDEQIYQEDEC

Chain of ETV1 (P50549 whole entry): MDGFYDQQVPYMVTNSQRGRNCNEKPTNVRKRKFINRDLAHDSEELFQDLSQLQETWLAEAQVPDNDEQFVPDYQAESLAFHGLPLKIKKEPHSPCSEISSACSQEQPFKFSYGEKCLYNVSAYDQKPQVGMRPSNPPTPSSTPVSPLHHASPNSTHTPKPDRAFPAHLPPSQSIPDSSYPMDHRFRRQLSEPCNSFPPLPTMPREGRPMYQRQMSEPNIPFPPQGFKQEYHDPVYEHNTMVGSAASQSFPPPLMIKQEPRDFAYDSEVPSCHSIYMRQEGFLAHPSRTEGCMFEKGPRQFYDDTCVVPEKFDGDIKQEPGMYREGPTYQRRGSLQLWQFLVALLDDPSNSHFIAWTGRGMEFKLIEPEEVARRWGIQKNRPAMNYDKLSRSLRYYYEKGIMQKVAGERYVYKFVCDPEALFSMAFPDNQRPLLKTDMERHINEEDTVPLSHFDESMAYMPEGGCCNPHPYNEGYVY
Chain of ELF4 (Q99607 whole entry): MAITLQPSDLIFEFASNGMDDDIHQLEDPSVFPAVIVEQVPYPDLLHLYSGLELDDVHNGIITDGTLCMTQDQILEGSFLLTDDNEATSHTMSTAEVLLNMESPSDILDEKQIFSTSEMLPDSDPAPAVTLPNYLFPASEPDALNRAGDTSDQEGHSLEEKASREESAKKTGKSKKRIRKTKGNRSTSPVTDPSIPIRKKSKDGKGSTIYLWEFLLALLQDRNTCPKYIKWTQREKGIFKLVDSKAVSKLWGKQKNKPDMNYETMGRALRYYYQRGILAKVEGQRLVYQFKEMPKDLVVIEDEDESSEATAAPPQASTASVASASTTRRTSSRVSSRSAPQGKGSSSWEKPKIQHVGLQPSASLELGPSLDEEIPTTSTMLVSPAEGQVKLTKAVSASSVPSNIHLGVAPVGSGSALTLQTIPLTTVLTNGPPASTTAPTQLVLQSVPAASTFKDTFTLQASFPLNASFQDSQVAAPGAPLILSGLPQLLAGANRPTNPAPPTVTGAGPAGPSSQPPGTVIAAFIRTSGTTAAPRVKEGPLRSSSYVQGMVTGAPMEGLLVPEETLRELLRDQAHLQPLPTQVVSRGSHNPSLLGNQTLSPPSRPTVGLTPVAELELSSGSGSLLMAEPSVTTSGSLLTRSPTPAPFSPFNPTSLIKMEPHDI
Chain of CRX (O43186 whole entry): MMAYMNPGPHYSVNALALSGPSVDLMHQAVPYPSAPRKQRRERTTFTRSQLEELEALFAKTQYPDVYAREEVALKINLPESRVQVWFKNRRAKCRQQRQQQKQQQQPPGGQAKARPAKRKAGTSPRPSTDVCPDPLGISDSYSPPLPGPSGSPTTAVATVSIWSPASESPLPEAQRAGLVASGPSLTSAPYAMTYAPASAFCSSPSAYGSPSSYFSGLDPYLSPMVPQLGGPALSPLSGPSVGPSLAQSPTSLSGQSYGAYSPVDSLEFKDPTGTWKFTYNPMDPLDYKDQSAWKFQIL

Turning to ACTAGC, the binding signal with FEV was 1.11 fold enrichment (6-mer frequency, TF over GST control); with ETV5, 1.2 fold enrichment (6-mer frequency, TF over GST control); with HSF1, 1.32 fold enrichment (6-mer frequency, TF over GST control); with SPIC, 1.17 fold enrichment (6-mer frequency, TF over GST control); in the assay with ELF4, 1.17 fold enrichment (6-mer frequency, TF over GST control); with ELK4, 1.24 fold enrichment (6-mer frequency, TF over GST control). Also, the binding signal is 1.3 fold enrichment (6-mer frequency, TF over GST control) with ETV2; 1.01 fold enrichment (6-mer frequency, TF over GST control) with ELF3; 1.11 fold enrichment (6-mer frequency, TF over GST control) in the assay with CRX; 1.19 fold enrichment (6-mer frequency, TF over GST control) with ETV1; 1.19 fold enrichment (6-mer frequency, TF over GST control) with ERF; 1.16 fold enrichment (6-mer frequency, TF over GST control) with ETV3L. Moreover, the binding signal with ETS2 was 1.16 fold enrichment (6-mer frequency, TF over GST control); in the assay with SPDEF, 1.15 fold enrichment (6-mer frequency, TF over GST control); with ETV7, 1.16 fold enrichment (6-mer frequency, TF over GST control); with ELF5, 1.13 fold enrichment (6-mer frequency, TF over GST control); with ETV3, 1.15 fold enrichment (6-mer frequency, TF over GST control); in the assay with ETV6 it was 1.2 fold enrichment (6-mer frequency, TF over GST control).

The values are drawn from article PMC7862700, “An all-to-all approach to the identification of sequence-specific readers for epigenetic DNA modifications on cytosine”.
